Assay in all cases: DAPPL (digital affinity profiling via proximity ligation, sequencing); 10 mM Tris-HCl pH 7.5, 50 mM NaCl, 1 mM DTT, 4% glycerol, room temperature, 30 min; GST-TFs on glutathione beads, 16-mer random dsDNA library, 0.1% formaldehyde crosslink after washing; high values mean tight binding
Details in all cases: protein: recombinant; tags: N-terminal GST; dsDNA, one strand shown

One experiment concerns the target T1, FLI1 (Homo sapiens, UniProt Q01543 1-452).
T1 sequence: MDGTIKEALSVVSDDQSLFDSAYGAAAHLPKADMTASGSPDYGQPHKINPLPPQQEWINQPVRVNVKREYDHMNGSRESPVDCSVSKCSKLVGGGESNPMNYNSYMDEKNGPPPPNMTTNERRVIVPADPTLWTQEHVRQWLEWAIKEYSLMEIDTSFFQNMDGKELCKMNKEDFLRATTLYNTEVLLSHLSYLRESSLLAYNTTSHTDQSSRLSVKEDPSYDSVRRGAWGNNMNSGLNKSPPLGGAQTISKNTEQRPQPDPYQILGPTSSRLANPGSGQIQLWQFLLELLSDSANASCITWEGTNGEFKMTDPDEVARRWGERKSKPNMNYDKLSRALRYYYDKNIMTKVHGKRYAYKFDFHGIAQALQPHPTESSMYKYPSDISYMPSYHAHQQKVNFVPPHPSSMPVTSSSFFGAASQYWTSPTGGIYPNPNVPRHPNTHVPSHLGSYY
Put shortly:
(§1)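 Human transcription factors fused to GST were expressed in yeast, captured on glutathione beads, given DNA barcodes and pooled with a GST-only negative control. Pools were incubated with 200 nmole of a 16-mer random double-stranded DNA library in Tris/NaCl/DTT/glycerol buffer at room temperature for 30 min. They were then washed, crosslinked with 0.1% formaldehyde, proximity-ligated (BsaI/T4 ligase, 1 h, 37 °C), PCR-amplified and sequenced on an Illumina NextSeq500. Binding signal is each 6-mer's read frequency for a factor divided by its frequency for the GST control.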

The target in another experiment is T2, GABPA (Homo sapiens, UniProt Q06546 1-454).
T2 sequence: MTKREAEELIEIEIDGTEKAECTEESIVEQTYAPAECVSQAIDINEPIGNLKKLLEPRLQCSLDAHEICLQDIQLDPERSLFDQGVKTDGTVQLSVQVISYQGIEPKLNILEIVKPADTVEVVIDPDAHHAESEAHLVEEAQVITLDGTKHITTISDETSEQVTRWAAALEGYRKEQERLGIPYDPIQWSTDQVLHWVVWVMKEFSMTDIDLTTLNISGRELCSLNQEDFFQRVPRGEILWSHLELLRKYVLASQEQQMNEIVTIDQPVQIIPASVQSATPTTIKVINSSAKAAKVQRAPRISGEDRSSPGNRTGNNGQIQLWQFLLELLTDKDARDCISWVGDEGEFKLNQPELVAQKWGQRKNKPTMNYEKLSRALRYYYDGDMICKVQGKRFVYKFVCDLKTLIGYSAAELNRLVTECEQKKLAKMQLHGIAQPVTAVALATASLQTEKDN
Put shortly: as §1

In another experiment the target is T3, ERG (Homo sapiens, UniProt P11308 1-479).
T3 sequence: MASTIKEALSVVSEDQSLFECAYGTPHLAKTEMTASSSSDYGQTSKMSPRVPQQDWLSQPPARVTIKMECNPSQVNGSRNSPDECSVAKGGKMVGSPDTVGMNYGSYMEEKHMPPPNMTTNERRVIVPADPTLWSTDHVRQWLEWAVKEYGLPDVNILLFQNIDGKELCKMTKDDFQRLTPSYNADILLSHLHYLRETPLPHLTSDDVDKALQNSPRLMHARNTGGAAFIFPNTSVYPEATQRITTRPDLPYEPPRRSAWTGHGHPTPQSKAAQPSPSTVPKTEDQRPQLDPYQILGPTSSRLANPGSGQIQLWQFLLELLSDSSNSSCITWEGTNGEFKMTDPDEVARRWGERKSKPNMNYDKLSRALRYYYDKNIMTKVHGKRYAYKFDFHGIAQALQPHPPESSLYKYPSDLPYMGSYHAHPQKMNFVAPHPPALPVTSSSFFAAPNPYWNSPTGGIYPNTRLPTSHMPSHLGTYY
Put shortly: as §1

Another experiment has as its target ELF1 (Homo sapiens, UniProt P32519 1-619). Put shortly: as §1
The target of a further experiment is SPIB (Homo sapiens, UniProt Q01892 1-262). The essentials: as §1
A further experiment has as its target ELF4 (Homo sapiens, UniProt Q99607 1-663). The essentials: as §1
The target of another experiment is T4, ELK4 (Homo sapiens, UniProt P28324-2 1-405).
T4 sequence: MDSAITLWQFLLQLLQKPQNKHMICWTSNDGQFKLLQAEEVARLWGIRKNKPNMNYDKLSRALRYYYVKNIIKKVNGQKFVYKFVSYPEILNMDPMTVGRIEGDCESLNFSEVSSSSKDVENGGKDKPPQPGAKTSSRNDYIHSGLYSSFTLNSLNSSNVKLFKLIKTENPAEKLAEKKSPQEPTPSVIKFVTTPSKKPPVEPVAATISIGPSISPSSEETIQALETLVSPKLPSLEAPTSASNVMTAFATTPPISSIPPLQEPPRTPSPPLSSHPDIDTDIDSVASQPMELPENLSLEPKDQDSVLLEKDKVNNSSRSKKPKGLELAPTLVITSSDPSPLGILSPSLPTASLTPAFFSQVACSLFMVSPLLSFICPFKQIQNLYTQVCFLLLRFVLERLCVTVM
The essentials: as §1

The target of a further experiment is T5, ETV2 (Homo sapiens, UniProt O00321 1-342).
T5 sequence: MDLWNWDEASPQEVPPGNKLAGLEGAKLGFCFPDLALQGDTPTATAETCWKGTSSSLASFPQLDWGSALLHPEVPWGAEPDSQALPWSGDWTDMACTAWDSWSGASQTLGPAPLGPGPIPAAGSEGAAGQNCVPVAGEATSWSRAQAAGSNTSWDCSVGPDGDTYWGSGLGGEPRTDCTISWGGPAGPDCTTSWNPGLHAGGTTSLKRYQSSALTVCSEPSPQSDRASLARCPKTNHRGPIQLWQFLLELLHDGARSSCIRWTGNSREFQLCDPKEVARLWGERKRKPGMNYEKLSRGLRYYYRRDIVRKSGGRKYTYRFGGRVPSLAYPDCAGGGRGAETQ
Put shortly:
as §1

The next experiment concerns the target T6, ELF3 (Homo sapiens, UniProt P78545 1-371).
T6 sequence: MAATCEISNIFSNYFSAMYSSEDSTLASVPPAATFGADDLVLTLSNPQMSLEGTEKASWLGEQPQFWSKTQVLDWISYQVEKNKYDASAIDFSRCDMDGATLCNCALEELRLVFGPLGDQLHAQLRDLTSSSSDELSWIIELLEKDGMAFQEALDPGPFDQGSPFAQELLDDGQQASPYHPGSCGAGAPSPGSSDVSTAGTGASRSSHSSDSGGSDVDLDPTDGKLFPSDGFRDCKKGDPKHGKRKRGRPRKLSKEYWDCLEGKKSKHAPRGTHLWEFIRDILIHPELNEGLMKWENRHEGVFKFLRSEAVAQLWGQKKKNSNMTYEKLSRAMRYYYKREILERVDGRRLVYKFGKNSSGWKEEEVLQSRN
The essentials:
as §1

The next experiment has as its target ETV1 (Homo sapiens, UniProt P50549 1-477). The essentials:
as §1

The target of a further experiment is T7, ERF (Homo sapiens, UniProt P50548 1-548).
T7 sequence: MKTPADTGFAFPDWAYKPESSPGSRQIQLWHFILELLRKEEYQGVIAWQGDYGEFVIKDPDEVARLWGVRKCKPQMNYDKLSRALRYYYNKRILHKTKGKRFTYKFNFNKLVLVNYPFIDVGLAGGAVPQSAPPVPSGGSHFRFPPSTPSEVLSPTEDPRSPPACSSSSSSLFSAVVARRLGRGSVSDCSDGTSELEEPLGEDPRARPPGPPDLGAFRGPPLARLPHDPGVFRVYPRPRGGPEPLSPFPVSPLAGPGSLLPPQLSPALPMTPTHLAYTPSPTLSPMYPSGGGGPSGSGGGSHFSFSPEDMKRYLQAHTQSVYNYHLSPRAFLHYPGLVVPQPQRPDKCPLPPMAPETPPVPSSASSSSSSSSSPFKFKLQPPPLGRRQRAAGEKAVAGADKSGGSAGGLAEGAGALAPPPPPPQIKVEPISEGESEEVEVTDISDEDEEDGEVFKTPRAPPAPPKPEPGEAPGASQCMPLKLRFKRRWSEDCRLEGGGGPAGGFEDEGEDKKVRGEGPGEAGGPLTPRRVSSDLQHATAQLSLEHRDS
Put shortly:
as §1

The target of a further experiment is T8, ETV3L (Homo sapiens, UniProt Q6ZN32 1-361).
T8 sequence: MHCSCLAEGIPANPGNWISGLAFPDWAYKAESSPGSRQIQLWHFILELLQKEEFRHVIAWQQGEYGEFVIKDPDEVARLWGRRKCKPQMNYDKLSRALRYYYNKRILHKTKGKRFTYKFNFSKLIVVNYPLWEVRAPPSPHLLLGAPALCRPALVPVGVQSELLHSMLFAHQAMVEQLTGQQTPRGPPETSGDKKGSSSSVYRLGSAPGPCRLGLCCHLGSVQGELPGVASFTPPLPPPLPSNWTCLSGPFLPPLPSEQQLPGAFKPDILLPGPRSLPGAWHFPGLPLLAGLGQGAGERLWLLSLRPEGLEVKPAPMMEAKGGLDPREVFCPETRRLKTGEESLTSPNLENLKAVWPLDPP
The essentials: as §1

In another experiment the target is T9, ETV3 (Homo sapiens, UniProt P41162-2 1-143).
T9 sequence: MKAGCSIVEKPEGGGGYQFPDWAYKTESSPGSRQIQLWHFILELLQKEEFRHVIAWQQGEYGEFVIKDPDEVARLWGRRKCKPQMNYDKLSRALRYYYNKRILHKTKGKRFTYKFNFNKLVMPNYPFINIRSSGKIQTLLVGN
The essentials: as §1

The next experiment addresses ETV6 (Homo sapiens, UniProt P41212 1-452). The essentials:
as §1

Sequence of ETV6 (P41212 whole entry): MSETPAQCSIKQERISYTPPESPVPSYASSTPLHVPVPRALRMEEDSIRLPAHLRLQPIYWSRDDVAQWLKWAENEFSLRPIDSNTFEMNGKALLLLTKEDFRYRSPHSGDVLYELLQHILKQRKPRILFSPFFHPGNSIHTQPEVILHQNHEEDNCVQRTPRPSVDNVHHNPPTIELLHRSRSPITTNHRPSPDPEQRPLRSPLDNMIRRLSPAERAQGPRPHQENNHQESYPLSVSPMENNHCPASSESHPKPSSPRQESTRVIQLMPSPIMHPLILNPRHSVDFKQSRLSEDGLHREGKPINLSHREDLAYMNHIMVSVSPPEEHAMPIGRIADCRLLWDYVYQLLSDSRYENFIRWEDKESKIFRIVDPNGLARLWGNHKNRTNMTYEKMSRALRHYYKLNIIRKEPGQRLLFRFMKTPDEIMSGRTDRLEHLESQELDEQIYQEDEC
Sequence of ELF4 (Q99607 whole entry): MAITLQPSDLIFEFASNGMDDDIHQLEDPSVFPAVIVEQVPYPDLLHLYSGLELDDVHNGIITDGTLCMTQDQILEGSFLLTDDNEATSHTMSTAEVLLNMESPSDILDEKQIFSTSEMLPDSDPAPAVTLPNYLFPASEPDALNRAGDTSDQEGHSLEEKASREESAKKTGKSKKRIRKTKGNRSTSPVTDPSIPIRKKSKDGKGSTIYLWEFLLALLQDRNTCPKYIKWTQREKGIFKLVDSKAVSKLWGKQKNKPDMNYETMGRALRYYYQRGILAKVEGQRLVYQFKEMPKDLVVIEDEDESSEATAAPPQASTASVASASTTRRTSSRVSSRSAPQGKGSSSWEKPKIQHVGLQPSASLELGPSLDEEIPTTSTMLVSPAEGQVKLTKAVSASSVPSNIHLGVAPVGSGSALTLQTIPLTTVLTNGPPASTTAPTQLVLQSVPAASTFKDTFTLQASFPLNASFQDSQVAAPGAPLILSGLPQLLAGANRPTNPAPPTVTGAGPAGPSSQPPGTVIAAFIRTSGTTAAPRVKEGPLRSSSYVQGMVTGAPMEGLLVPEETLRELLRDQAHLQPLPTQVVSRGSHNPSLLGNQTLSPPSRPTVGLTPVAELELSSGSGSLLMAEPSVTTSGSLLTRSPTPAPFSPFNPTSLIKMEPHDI
Sequence of SPIB (Q01892 whole entry): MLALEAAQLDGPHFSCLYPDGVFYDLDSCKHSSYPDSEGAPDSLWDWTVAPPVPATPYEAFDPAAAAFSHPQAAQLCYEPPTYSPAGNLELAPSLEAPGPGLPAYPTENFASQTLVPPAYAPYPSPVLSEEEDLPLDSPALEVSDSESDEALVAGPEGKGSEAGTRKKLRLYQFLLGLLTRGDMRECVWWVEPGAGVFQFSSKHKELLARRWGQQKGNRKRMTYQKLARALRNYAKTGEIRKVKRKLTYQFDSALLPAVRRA
Sequence of ELF1 (P32519 whole entry): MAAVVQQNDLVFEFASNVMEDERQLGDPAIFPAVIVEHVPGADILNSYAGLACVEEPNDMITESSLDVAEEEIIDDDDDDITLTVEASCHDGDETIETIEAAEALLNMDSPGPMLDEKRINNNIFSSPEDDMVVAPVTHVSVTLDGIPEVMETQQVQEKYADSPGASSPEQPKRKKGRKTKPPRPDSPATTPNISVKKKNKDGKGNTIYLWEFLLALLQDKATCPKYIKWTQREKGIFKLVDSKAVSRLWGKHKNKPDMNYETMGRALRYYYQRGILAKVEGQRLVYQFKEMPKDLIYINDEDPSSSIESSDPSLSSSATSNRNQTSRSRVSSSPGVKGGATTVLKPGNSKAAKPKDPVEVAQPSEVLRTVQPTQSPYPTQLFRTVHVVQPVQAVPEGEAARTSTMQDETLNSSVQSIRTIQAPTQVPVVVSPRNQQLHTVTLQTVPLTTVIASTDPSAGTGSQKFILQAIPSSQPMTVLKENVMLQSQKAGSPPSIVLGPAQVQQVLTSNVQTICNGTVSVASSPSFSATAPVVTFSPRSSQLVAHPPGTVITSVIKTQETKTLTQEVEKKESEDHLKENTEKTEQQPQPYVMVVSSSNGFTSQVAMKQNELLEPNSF
Sequence of ETV1 (P50549 whole entry): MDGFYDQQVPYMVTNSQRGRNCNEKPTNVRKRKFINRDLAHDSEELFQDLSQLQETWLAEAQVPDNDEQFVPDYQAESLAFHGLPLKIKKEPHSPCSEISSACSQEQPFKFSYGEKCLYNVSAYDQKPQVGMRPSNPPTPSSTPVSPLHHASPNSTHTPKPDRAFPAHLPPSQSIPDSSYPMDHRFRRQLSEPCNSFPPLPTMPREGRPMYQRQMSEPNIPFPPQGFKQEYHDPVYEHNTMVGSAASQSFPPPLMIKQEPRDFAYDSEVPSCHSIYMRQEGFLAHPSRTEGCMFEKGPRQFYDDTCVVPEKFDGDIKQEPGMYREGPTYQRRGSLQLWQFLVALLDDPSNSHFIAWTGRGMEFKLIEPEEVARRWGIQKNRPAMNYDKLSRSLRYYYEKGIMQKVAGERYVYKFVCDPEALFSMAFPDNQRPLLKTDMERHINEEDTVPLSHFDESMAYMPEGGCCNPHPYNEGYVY

In the case of TGTCAA, the binding signal with FLI1 was 1.02 fold enrichment (6-mer frequency, TF over GST control); in the experiment with GABPA it was 1.01 fold enrichment (6-mer frequency, TF over GST control); with ERG, 1.05 fold enrichment (6-mer frequency, TF over GST control); in the experiment with ELF1, 1.05 fold enrichment (6-mer frequency, TF over GST control); with SPIB, 1.02 fold enrichment (6-mer frequency, TF over GST control); in the experiment with ELF4 it was 1.08 fold enrichment (6-mer frequency, TF over GST control). Further, the binding signal with ELK4 is 1.11 fold enrichment (6-mer frequency, TF over GST control); in the experiment with ETV2, 1 fold enrichment (6-mer frequency, TF over GST control); in the experiment with ELF3 it was 1.15 fold enrichment (6-mer frequency, TF over GST control); with ETV1, 1.06 fold enrichment (6-mer frequency, TF over GST control); with ERF it was 1.07 fold enrichment (6-mer frequency, TF over GST control); with ETV3L it was 1.07 fold enrichment (6-mer frequency, TF over GST control). In addition, the binding signal is 1.08 fold enrichment (6-mer frequency, TF over GST control) with ETV3 and 1.04 fold enrichment (6-mer frequency, TF over GST control) in the experiment with ETV6.
